Compound activity (PubChem)
Compounds with a hit are over-represented: about 4.2% of the library has one in this group of screens.
hgDAF12 agonist – activates the H. glycines DAF-12 receptor ligand-binding domain; HEK293 GAL4-hgDAF12 UAS-luciferase reporter, agonist luminescence; normalized to butyrate control; hit rate 1.8% among 370,000; activation, % at 6.8 µM;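 active = activation above a cutoff set at the mean of all screened compounds plus 3 SD, cut at about 10% in these data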
ssDAF-12 act – S. stercoralis DAF-12 activation, primary screen; HEK293 ssDAF-12/GRIP1 lit1-tk-luc reporter, luminescence; % of 3 µM dafachronic acid response; activation, % at 6.8 µM; hit rate 1% among 370,000;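 active = activation above the mean over all tested compounds plus 3 SD, cut at about 0.9% in these data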
esBAF inh – inhibitors of esBAF chromatin remodeling in mouse ES cells; hit rate 2% among 350,000; reporter increase, % at 12.5 µM; Bmi1-luciferase knock-in reporter, 24 h; 100% = twice the neutral-well signal; in the data active = activation above about 40%;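 note: a rise in the Bmi1 reporter signal indicates esBAF inhibition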
hcDAF-12 act – activators of H. contortus DAF-12 nuclear receptor; HEK293 hcDAF-12 lit1-tk-luc reporter, luminescence; 0% DMSO, 100% Δ7-dafachronic acid; activation, % at 6.8 µM; hit rate 1.4% among 370,000; AID 652067;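 active = activation above the mean of all tested compounds plus 3 SD, cut at about 5.5% in these data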
DAX1 StAR inh – blocks DAX1 repression of SF-1 activated StAR promoter | hit rate 1.1% among 370,000 | AID 652010 | inhibition, % at 6.8 µM | HEK293T StAR-luciferase reporter, SF-1/DAX-1 repression relief;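 active = inhibition above the mean over all tested compounds plus 3 SD, cut at about 3.6% in these data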;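 note: higher inhibition means more luminescence from relief of DAX-1 repression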
Wnt act – activators of Wnt/beta-catenin signaling. Wnt/beta-catenin reporter cell assay, activator, plate reader. activation, % at 9.35 µM. hit rate 1.2% among 300,000. AID 743398; in the data active = activation above about 30%, passing the limit was not always enough
Hits are given with their value.

For COc1ccc(C)cc1S(=O)(=O)NCC(c1ccc2c(c1)OCO2)N1CCN(C)CC1 (stereo not given) the results were hgDAF12 agonist inactive, ssDAF-12 act inactive, esBAF inh inactive, hcDAF-12 act inactive, DAX1 StAR inh 3.7 and Wnt act inactive.
For O=C(COC(=O)c1ccc[nH]c1=O)NCCc1ccc(Cl)cc1Cl the results were hgDAF12 agonist inactive, ssDAF-12 act inactive, hcDAF-12 act inactive, DAX1 StAR inh inactive and Wnt act 50.
Screening CSc1nnc(N2C(=O)C(O)=C(C(=O)c3ccco3)C2c2ccc(F)cc2)s1 (stereo not given) returned hgDAF12 agonist inactive, ssDAF-12 act inactive, esBAF inh inactive, hcDAF-12 act inactive, DAX1 StAR inh 4.2 and Wnt act inactive.
Screening O=C(CCN1C(=O)C2CCCCC2C1=O)Nc1nc2c(F)cc(F)cc2s1 (stereo not given) returned hgDAF12 agonist inactive, ssDAF-12 act inactive, esBAF inh inconclusive, hcDAF-12 act inactive, DAX1 StAR inh inactive and Wnt act 41.3.
`Cc1ccnc(N(C(=O)c2cccs2)C(=O)c2cccs2)c1` gave hgDAF12 agonist 13, ssDAF-12 act inactive, esBAF inh inactive, hcDAF-12 act inactive, DAX1 StAR inh inactive and Wnt act inconclusive.
Screening CN(C)C(=O)c1cccc(-c2cnc3cccnn23)c1 returned hgDAF12 agonist inactive, ssDAF-12 act inactive, esBAF inh inactive, hcDAF-12 act inactive, DAX1 StAR inh inactive and Wnt act inactive.
O=c1[nH]c(Cc2ccccc2Cl)nc2ccccc12 was read as hgDAF12 agonist inactive, ssDAF-12 act inactive, hcDAF-12 act inactive, DAX1 StAR inh inactive and Wnt act inactive.
For COc1ccc(-c2cc(=O)oc3cc(O)ccc23)cc1 the results were hgDAF12 agonist inactive, ssDAF-12 act inactive, hcDAF-12 act inactive, DAX1 StAR inh inactive and Wnt act inactive.
Screening C[C@H](CO)N1C[C@H](C)[C@@H](CN(C)CC2CC2)Oc2c(NC(=O)C3CCOCC3)cccc2C1=O returned esBAF inh inactive.
`O=C(Nc1ccccc1)N1C[C@@H]2[C@H](c3ccccc31)[C@@H](CO)N2C(=O)c1cccnc1` gave esBAF inh inactive.
Screening C[C@H](CO)N1C[C@H](C)[C@@H](CN(C)Cc2ccc3c(c2)OCO3)OCCCC[C@H](C)Oc2ccc(NS(=O)(=O)c3ccc(Cl)cc3)cc2C1=O returned esBAF inh inactive.
For COc1cccc(CNC(=O)C[C@@H]2C=C[C@H](NC(=O)C3CCC3)[C@@H](CO)O2)c1 the results were esBAF inh inactive.
`CCOC(=O)c1[nH]c2c(c1C)C(=O)CC(c1ccc(F)cc1)C2` (stereo not given) gave hgDAF12 agonist inactive, ssDAF-12 act 1.2, esBAF inh inactive, hcDAF-12 act inactive, DAX1 StAR inh inactive and Wnt act inactive.
`CO[C@H]1CN(C)C(=O)c2ccc(NC(C)=O)cc2OC[C@@H](C)N(S(=O)(=O)c2cn(C)cn2)C[C@@H]1C` gave esBAF inh inactive.
`Cc1oc(-c2ccc(Cl)cc2)nc1CS(=O)CC(=O)NCc1ccco1` (stereo not given) gave hgDAF12 agonist 10.8, ssDAF-12 act inactive, esBAF inh inactive, hcDAF-12 act inactive, DAX1 StAR inh inactive and Wnt act inactive.
COc1ccc(NC(=O)N(C)C[C@@H]2Oc3ccc(NC(=O)C4CCCCC4)cc3C(=O)N([C@H](C)CO)C[C@@H]2C)cc1 was read as esBAF inh inactive.
Screening Cc1nn(C)cc1NC(=O)C[C@@H]1CC[C@H]2[C@@H](COc3ccc(NC(=O)Nc4cccc(Cl)c4)cc3C(=O)N2C)O1 returned esBAF inh inactive.
CC(C)NC(=O)N(C)C[C@H]1Oc2cc(C#CC(C)(C)O)ccc2S(=O)(=O)N([C@H](C)CO)C[C@@H]1C was read as esBAF inh inactive.
Screening O=C(CCCCl)N1CCc2[nH]c3ccccc3c2C1 returned hgDAF12 agonist inactive, ssDAF-12 act inactive, hcDAF-12 act 5.6, DAX1 StAR inh inactive and Wnt act inactive.
`Cc1ccc(O)c(N=Cc2cccs2)c1` gave hgDAF12 agonist inactive, ssDAF-12 act inactive, hcDAF-12 act 5.8 and DAX1 StAR inh inactive.
COc1ccc(-c2nnc(-c3ccccc3O)o2)cc1 was read as hgDAF12 agonist 12.2, ssDAF-12 act inactive, esBAF inh inactive, hcDAF-12 act inactive, DAX1 StAR inh inactive and Wnt act 44.4.
Screening O=C(/C=C/c1nc2ccccc2s1)N1CCCCCC1 returned hgDAF12 agonist 11, ssDAF-12 act inactive, esBAF inh inactive, hcDAF-12 act inactive, DAX1 StAR inh inactive and Wnt act inactive.
Cc1ccn2c(=O)nc(SCC(=O)NCc3ccccc3)nc2c1 was read as hgDAF12 agonist inactive, ssDAF-12 act inactive, esBAF inh inactive, hcDAF-12 act inactive, DAX1 StAR inh inactive and Wnt act inactive.
`COc1ccc(OCC(=O)O/N=C(\N)c2ccc(OC)cc2)cc1` gave hgDAF12 agonist inactive, ssDAF-12 act inactive, hcDAF-12 act inactive, DAX1 StAR inh inactive and Wnt act inactive.
For CCCCNC(=O)c1ccc(NC(=O)C2CCCO2)cc1 (stereo not given) the results were hgDAF12 agonist inactive, ssDAF-12 act inactive, esBAF inh inactive, hcDAF-12 act inactive, DAX1 StAR inh inactive and Wnt act inactive.
O=C(C[C@H]1C=C[C@H](NC(=O)CN2CCOCC2)[C@H](CO)O1)NCc1cccc(F)c1 was read as esBAF inh inactive.
Screening COc1ccc(C(=O)CSc2nccn2C)cc1 returned hgDAF12 agonist 12, ssDAF-12 act inactive, esBAF inh 42, hcDAF-12 act inactive, DAX1 StAR inh inactive and Wnt act inactive.
O=C(Nc1nc(-c2cccnc2)cs1)c1cccc([N+](=O)[O-])c1 was read as hgDAF12 agonist inactive, ssDAF-12 act inactive, esBAF inh inconclusive, hcDAF-12 act inactive, DAX1 StAR inh inactive and Wnt act inactive.
`C#CCNC(=O)c1cccn1-c1ncc(C(F)(F)F)cc1Cl` gave hgDAF12 agonist inactive, ssDAF-12 act inactive, hcDAF-12 act inactive, DAX1 StAR inh inactive and Wnt act inactive.
